Experiment [1] in a line: anti-His antibody binders, primary screen, artefact control for SMM control protein annotation, biochemical, small-molecule microarray, 635 nm fluorescence (AID 1128).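 Note: score merges feature fluorescence with signal-to-noise for each printed compound spot.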 The conditions noted are these: anti-His Alexa647 antibody binding, higher = more signal.
Experiment [2] concerns Human papillomavirus type 1a E7 protein (residues 1-88). Nature of the experiment: HPV1a E7 small-molecule binders, primary screen, biochemical, small-molecule microarray, residues 1-88, 635 nm (AID 1129). The conditions noted are these: small-molecule microarray binding, fluorescence 635 nm; higher = more signal.
Experiment [3] deals with Focal adhesion kinase 1 (Homo sapiens) (UniProt Q05397). Nature of the experiment: small-molecule microarray binders of FAK, primary screen, biochemical, 635/667 nm fluorescence, BSA, DTT (AID 1130).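 Note: composite of spot emission at 667 nm and signal to noise over triplicate slides.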 The following applies: PTK2 binding, 635 nm fluorescence, higher = more signal.
Experiment [4] relates to Fibrinogen (Alexa647-labelled). Nature of the experiment: fibrinogen binders on compound microarrays, profiling panel, artefact control for SMM control-protein annotation, biochemical, small-molecule microarray, 635/667 nm fluorescence (AID 1131).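 Note: z-score merges 667 nm fluorescence with per-spot signal-to-noise over triplicate slides.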 The conditions noted are these: fibrinogen-A647 binding fluorescence, higher = more signal.
The target of experiment [5] is Follistatin (Homo sapiens) (UniProt P19883). Nature of the experiment: follistatin binders on small-molecule microarrays, primary screen, biochemical, small-molecule microarray, 635/667 nm fluorescence (AID 1132). The following applies: FST binding, 635 nm fluorescence, higher = more signal.
Experiment [6] concerns the target Fibroblast growth factor 2 (Homo sapiens) (UniProt P09038). As to the kind of experiment: FGF2 binders on small-molecule microarrays, primary screen, biochemical, small-molecule microarray, 635/667 nm fluorescence (AID 1133). The conditions noted are these: small-molecule microarray binding, FGF2, fluorescence 635/667; higher = more signal.
The nature of experiment [7]: mitochondrial membrane potential change in A549 cells, profiling panel, cell-based, JC-1 fluorescence, basal, 24 h, 100 nL (AID 1138).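 Note: A549 lung adenocarcinoma cells under basal conditions with no added stimulus; test concentration not given here.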 The following applies: higher = more signal.
The subject of another experiment is Lefty1. Nature of the experiment: Lefty1 binders on small-molecule microarrays, primary screen, biochemical, small-molecule microarray, 635/667 nm fluorescence (AID 1139). The following applies: small-molecule microarray binding, fluorescence 635/667; higher = more signal.
Experiment [8] has as its system wheat germ agglutinin (Triticum aestivum), Alexa647-labelled. As to the kind of experiment: wheat germ agglutinin binders on compound microarrays, profiling panel, artefact control for SMM control-protein annotation, biochemical, small-molecule microarray, 635/667 nm fluorescence (AID 1140).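 Note: score merges 667 nm feature emission with signal to noise over triplicate slides.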 The conditions noted are these: WGA-A647 binding, 635 nm fluorescence, higher = more signal.

The target of experiment [9] is Luciferin 4-monooxygenase (Photinus pyralis) (UniProt P08659). As to the kind of experiment: firefly luciferase enzyme inhibitors, primary screen, biochemical, luminescence, purified enzyme, 2006 set (AID 1141).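 Note: cell-free assay with purified firefly luciferase at 100 ng per well in PBS; test concentration not given here.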 The following applies: SteadyGlo luminescence, 30 min, higher = more signal, called active from +8 up or from −8 down.
For experiment [10], the system named is Wnt5a (protein binding on small-molecule microarray). As to the kind of experiment: Wnt5a binders on small-molecule microarray, primary screen, biophysical, 635/667 nm fluorescence (AID 1142).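 Note: fluorescence read at 667 nm with signal to noise per printed feature.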 The following applies: 635 nm fluorescence, higher = more signal.
Experiment [11] in a line: cell viability in Huh7 cells, primary screen, cytotoxicity control for HCV replication inhibitor project, CellTiter-Glo luminescence, basal, 48 h (AID 1143).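 Note: Huh7 hepatoma cells carrying a hepatitis C replication reporter with no stimulus; test concentration not given here.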 The conditions noted are these: Huh7 HCV replicon, higher = more signal, called active from +8 up or from −8 down. Background: Cellular ATP, detected with luciferase, serves as a proxy for viable cell number.
Experiment [12] can be described thus: P. aeruginosa biofilm formation inhibitors, primary screen, PAO1 strain, BacTiter-Glo luminescence, LB-PBS (AID 1144). The conditions noted are these: 12 h, higher = more signal.
The nature of experiment [13]: CREB reporter modulators without forskolin, primary screen, cell-based, PC12, CRE-LacZ reporter, unstimulated (AID 1145). The following applies: no forskolin, luminescence, 4.5 h, higher = more signal, called active from +8 up or from −8 down.
Experiment [14] can be described thus: CREB reporter modulators under forskolin, primary screen, cell-based, PC12, CRE-LacZ reporter, forskolin-stimulated (AID 1146).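 Note: PC12 cells with 6xCRE LacZ reporter stimulated by forskolin 10 µM; beta-galactosidase reporter signal reflecting CREB driven transcription.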 The conditions noted are these: luminescence, 4.5 h, higher = more signal, called active from +8 up or from −8 down.
Experiment [15] deals with Streptavidin (Streptomyces avidinii) (UniProt P22629). As to the kind of experiment: streptavidin binders on small-molecule microarray, primary screen, artefact control for SMM compound annotation, biophysical, 635/667 nm fluorescence (AID 1147).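 Note: signal reflects streptavidin binding to arrayed compounds as a control protein.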 The conditions noted are these: streptavidin binding, higher = more signal.
Experiment [16] is described as follows: small-molecule binders of probe aInhba, primary screen, biochemical, small-molecule microarray, 635/667 nm fluorescence (AID 1148).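 Note: score merges 667nm spot fluorescence with signal-to-noise for antibody binding to printed compounds.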 The following applies: higher = more signal.
Experiment [17] concerns the target Torsin-1A (Homo sapiens) (UniProt O14656). As to the kind of experiment: torsin A binders from cell lysate, primary screen, small-molecule microarray, wild-type, 635/667 nm (AID 1149). The conditions noted are these: COS7 hTOR1A-WT lysate, 635 nm fluorescence, higher = more signal.
For experiment [18] the target is unchanged. As to the kind of experiment: small-molecule binders of mutant TOR1A in lysate, primary screen, cell lysate, small-molecule microarray, COS7 lysate, 635/667 nm fluorescence (AID 1150).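 Note: score pools 667 nm emission and signal to noise measuring lysate protein binding.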 The following applies: COS7 hTOR1A mutant lysate, 635 nm fluorescence, higher = more signal.
In experiment [19] the test system is Sonic hedgehog protein (Shh). As to the kind of experiment: small-molecule binders of Shh protein, primary screen, biochemical, small-molecule microarray, 635/667 nm fluorescence (AID 1151).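 Note: Shh protein binding to compounds spotted on small-molecule microarray slides; score combines spot fluorescence intensity with signal-to-noise across triplicate slides.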 The following applies: small-molecule microarray binding, 635 nm fluorescence; higher = more signal.

Results on five molecules are retold here after PubChem BioAssay.

Activity calls are given as the source filed them. Unless noted, the rule behind the calls is not given here.

Follistatin (Homo sapiens), sequence (P19883 whole entry, looked up): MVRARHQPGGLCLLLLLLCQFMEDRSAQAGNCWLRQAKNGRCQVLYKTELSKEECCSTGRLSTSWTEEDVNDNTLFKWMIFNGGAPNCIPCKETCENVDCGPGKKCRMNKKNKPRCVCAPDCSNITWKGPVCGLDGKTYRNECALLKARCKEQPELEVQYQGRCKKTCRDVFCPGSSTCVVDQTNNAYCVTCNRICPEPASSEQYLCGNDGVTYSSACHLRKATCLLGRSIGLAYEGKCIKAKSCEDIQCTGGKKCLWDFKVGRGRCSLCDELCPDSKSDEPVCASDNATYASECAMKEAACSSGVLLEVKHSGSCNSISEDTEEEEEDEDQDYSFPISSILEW
Streptavidin (Streptomyces avidinii), sequence (P22629 whole entry, looked up): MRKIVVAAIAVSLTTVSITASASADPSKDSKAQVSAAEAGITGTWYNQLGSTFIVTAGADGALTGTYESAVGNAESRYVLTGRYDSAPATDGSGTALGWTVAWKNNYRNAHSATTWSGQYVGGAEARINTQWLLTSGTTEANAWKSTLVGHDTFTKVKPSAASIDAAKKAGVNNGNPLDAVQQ
Torsin-1A (Homo sapiens), sequence (O14656 whole entry, looked up): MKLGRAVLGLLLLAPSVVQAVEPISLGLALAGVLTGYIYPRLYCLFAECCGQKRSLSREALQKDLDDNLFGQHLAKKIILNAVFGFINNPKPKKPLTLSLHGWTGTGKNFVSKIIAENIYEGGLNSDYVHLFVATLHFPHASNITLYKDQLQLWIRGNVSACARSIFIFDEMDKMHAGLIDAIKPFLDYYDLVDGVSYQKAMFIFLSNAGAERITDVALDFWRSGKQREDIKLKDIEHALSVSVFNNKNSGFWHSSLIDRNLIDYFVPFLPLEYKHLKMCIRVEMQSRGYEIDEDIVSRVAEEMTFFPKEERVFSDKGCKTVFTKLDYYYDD
Fibroblast growth factor 2 (Homo sapiens), sequence (P09038 whole entry, looked up): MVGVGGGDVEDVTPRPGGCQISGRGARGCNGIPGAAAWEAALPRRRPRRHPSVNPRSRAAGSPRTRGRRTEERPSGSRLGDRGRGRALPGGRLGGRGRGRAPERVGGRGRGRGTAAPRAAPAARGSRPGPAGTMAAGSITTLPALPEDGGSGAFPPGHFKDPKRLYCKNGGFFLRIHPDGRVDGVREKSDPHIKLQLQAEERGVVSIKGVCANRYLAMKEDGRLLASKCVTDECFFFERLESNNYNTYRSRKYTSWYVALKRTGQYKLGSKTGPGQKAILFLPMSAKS
Luciferin 4-monooxygenase (Photinus pyralis), sequence (P08659 whole entry, looked up): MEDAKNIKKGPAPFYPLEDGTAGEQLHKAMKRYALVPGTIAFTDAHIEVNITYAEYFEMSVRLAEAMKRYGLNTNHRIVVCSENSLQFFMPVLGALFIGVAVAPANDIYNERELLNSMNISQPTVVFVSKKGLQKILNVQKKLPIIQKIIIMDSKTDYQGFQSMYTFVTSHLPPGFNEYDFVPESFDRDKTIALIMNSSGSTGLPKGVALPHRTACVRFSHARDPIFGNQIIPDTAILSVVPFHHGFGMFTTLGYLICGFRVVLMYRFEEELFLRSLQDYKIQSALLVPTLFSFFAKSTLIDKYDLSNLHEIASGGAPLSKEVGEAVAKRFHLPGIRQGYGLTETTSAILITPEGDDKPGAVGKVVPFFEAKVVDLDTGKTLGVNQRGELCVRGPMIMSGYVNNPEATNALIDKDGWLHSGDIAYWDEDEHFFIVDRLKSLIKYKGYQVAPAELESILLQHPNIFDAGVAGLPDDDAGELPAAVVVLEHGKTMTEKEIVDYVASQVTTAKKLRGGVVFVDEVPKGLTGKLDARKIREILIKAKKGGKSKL
Focal adhesion kinase 1 (Homo sapiens), sequence (Q05397 whole entry, looked up): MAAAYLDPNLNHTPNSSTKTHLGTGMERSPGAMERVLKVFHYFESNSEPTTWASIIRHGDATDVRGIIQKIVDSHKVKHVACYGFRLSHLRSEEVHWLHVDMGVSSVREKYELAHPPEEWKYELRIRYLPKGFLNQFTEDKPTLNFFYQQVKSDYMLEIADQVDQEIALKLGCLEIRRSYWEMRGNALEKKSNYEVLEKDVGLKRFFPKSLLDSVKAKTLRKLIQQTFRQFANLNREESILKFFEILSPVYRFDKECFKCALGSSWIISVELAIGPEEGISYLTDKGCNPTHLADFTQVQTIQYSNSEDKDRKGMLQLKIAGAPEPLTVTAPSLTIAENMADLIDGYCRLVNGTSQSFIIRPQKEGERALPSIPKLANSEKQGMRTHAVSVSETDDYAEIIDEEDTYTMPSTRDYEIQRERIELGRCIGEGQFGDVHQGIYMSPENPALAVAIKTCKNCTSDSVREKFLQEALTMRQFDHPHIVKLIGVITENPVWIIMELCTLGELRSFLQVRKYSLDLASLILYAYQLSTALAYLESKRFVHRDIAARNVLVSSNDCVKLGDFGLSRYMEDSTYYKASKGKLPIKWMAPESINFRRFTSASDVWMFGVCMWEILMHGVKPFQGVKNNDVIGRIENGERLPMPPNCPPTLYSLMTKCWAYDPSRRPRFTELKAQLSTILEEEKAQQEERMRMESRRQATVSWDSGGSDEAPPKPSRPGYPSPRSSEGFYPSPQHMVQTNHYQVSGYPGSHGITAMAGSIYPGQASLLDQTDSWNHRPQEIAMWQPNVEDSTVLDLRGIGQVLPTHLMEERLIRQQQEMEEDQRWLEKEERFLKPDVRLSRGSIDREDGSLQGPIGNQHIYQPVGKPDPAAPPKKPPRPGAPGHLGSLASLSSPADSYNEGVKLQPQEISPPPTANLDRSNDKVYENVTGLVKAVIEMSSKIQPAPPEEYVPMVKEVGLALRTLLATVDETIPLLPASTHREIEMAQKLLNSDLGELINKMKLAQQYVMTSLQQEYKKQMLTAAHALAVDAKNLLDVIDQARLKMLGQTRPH

With `C[C@]12C(=O)N(CCCCCO)[C@@H]3C(=O)N(c4ccc(Cl)cc4)CC=CC31O[C@@H]1/C=C\CCCOC(=O)C12` (stereo not given in full), the composite z-score in experiment [1] is -0.39; in experiment [2], -0.711; in [3] it was -0.83; in [4] it was -1.47; in [5], -0.271; in experiment [6] it was -1.27. For the same molecule, the composite z-score with Lefty1 is -0.431; in experiment [8], -1.31; in experiment [10] it was -0.937; in [15] it was -1.19; in experiment [16], -0.179; in the experiment with Torsin-1A (Homo sapiens) [17], -2.76. The composite z-score in the experiment with Torsin-1A (Homo sapiens) [18] is -1.63; in experiment [19] it was 0.0607. The z-score in experiment [7] was 0.428; in [9], -0.576 (inactive); in [11] it was -0.297 (inactive); in experiment [12] it was 1.45 (inactive); in experiment [13], 0.203 (inactive); in [14], -0.416 (inactive).

With `COc1ccc(C(=O)Nc2ccc(CN3C(=O)[C@@]4(O[C@@H](CC(=O)N5Cc6ccccc6C[C@H]5CO)[C@H]([Si](C)(C)c5ccc(OC)cc5)[C@H]4C)c4ccccc43)cc2)cc1`, the composite z-score in experiment [1] turned out to be 0.299; in experiment [2] it was 1.13; in experiment [3] it was 1.2; in [4], 0.724; in experiment [5] it was 1.33; in experiment [6], 1.33. For the same molecule, the composite z-score is 1.62 in the experiment on Lefty1; 0.365 in [8]; 0.206 in experiment [10]; -0.145 in experiment [15]; -0.154 in experiment [16]; 1.31 with Torsin-1A (Homo sapiens) [17]. Moreover, the values for the composite z-score (with Torsin-1A (Homo sapiens) [18]; in experiment [19]) were 0.002 and 1.62, respectively. The z-score in [7] is 1.29; in experiment [9], 0.0093 (inactive); in experiment [11] it was -3.32 (inactive); in [12], 0.127 (inactive); in experiment [13], 0.381 (inactive); in [14], 0.281 (inactive).

`C=C(COC)C(=O)CC[C@H](OC(=O)c1ccccc1-c1ccccc1C(=O)O)c1ccc(CO)o1`: the composite z-score in experiment [1] is 0.581; in experiment [2], 0.154; in [3] it was 0.36; in experiment [4] it was -0.576; in experiment [5] it was 1.35; in experiment [6], 1.66. Also, the composite z-score was 1.5 in the experiment on Lefty1; -0.2 in experiment [8]; 0.634 in experiment [10]; -0.451 in experiment [15]; -0.179 in experiment [16]; 0.507 in the experiment with Torsin-1A (Homo sapiens) [17]. The composite z-score is 1.79 with Torsin-1A (Homo sapiens) [18] and 1.69 in experiment [19]. Also, the z-score in experiment [7] was -0.666; in experiment [9], -0.846 (inactive); in experiment [11], 0.465 (inactive); in experiment [12] it was -0.39 (inactive); in experiment [13], 0.434 (inactive); in experiment [14], 0.964 (inactive).

`CCCCC(O)C1C=CC2C(=O)N(Cc3ccccc3)C(=O)C2N1n1cnnc1` (stereo not given): the composite z-score in experiment [1] is 2.39; in [2] it was 0.433; in experiment [3] it was 0.242; in [4] it was 0.892; in [5], 0.457; in [6] it was -0.0025. The composite z-score in the experiment with Lefty1 was 0.289; in experiment [8] it was 0.652; in [10] it was 0.0687; in experiment [15] it was 0.416; in [16], -0.0477; with Torsin-1A (Homo sapiens) [17], 0.0569. Further, the results for the composite z-score (with Torsin-1A (Homo sapiens) [18]; in experiment [19]) were -0.459 and 0.22, respectively. Also, the z-score in experiment [7] was -0.721; in experiment [9], 1.48 (inactive); in experiment [11] it was -4.01 (inactive); in [12], -0.372 (inactive); in experiment [13], 0.519 (inactive); in experiment [14], -0.422 (inactive).

As for `COC(=O)[C@@]1(Cc2ccc(F)cc2)[C@H]2c3cc(C(=O)N(C)C)n(Cc4ccc(C)c(F)c4F)c3C[C@H]2CN1C(=O)c1ccccc1`, the composite z-score is 2.08 in [1]; 0.864 in experiment [2]; 0.454 in [3]; 0.743 in [4]; 0.0662 in experiment [5]; -0.769 in experiment [6]. The composite z-score was -0.413 in the experiment with Lefty1; 0.854 in experiment [8]; 0.152 in experiment [10]; 0.993 in experiment [15]; 0.651 in experiment [16]; 0.123 with Torsin-1A (Homo sapiens) [17]. In addition, the composite z-score with Torsin-1A (Homo sapiens) [18] is 0.432; in [19] it was -0.553. Besides, the z-score is 1.33 in experiment [7]; 0.0883 (inactive) in [9]; -1.47 (inactive) in experiment [11]; 0.563 (inactive) in [12]; 0.0041 (inactive) in experiment [13]; 0.204 (inactive) in experiment [14].
